Measurements published in PubChem BioAssay (NCATS).
Inconclusive results are not listed. A number with no mark means an inactive call. The source made the active and inactive calls. The call rests on the fitted dose curve; in most records, active means well fitted inhibition curve with a large enough effect; inconclusive means small, poorly fitted or top-dose-only effect; inactive means no such curve, though single readings can be large or run the other way.

system: Zika virus NS2B-NS3 protease (unlinked); test: Optimization of GU AMC qHTS for Zika virus inhibitors: Unlinked NS2B-NS3 protease assay (AID 1347151); details: recombinant ZIKV NS2B-NS3 protease, fluorogenic AMC substrate; series mostly up to 52.5 µM; activity change, negative = inhibition: at the top concentration; further: nearly all actives have a fitted effect of over 80% in size;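 on activity change, negative = inhibition: 0% = no-inhibitor control and -100% = no-enzyme control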
Text: Avindra Nath, Ph.D., National Institute of Neurological Disorders and Stroke (NINDS), Bethesda, MD
Radhakrishnan Padmanabhan, Ph.D., Georgetown University (GU), Washington D.C.
Zika Virus causes congenital defects, including microcephaly and is associated with Guillain-Barre syndrome, eningoencephalitis and myelitis in infected adult. […] Using a target-based approach, we hope to establish a screening paradigm to uncover novel, cell-active NS2B-NS3 protease (Zika Virus) specific inhibitors from NCATS' collection of small molecules using qHTS.
Early Translation Branch (ETB)
National Center for Advancing Translational Sciences (NCATS), Rockville, MD
National Institute of Health (NIH), Bethesda, Maryland
Padmanabhan lab provided the NS2B hydrophilic domain and NS3 protease domain in a noncovalent complex used for the unlinked assay. Control compound aprotinin is obtained from Thermo Scientific (#78432; Waltham, Massachusetts). NS2B-NS3 AMC substrate (Bz-Nle-Lys-Arg-Arg-AMC; Nle-KRR-AMC) purchased from Bachem (#I-1995; Torrance, CA). Ac-VKTGKR-AMC purchased from Genscript or Bachem, Ac-FAAGKR-AMC purchased from Genscript, Ac-GLVKRR-AMC purchased from Genscript, Ac-LKKR-AMC purchased from Genscript.
GU AMC unlinked NS2B-NS3 protease qHTS protocol:
Briefly, 3 microL of Zika virus unlinked NS2B-NS3 protease (25 nM for linked final concentration), in assay buffer (10 mM Tris-HCl pH 8.0 with 0.01% Tween 20) was dispensed into a 1,536-well solid-bottom black plate (Greiner Bio One, Monroe, NC). Twenty-three nL of compounds (final concentration range 7.28 nM to 114 microM) or control Aprotinin (final concentration range 3.47 nM to 114 microM) were transferred via Wako Pin-tool (Wako Automation, Richmond, VA). […] Plates were then read immediately on a ViewLux High-throughput CCD imager (PerkinElmer, Waltham, MA) equipped with standard UV fluorescence optics (340(30) nm excitation, 450(20) nm emission) then incubated (room temperature, protected from light) for 15 minutes (~20% conversion). The change in fluorescence intensity over the 15-minute reaction period was normalized against no-inhibitor and no-enzyme controls and the resulting percent inhibition data were fitted to a 4-parameter Hill equation. Aprotinin was used as the intraplate control.
Potency means the concentration at half of the fitted maximal effect.

| SMILES | Potency | activity change, negative = inhibition [%] |
| --- | --- | --- |
| CC1COc2c(N3CCN(C)CC3)c(F)cc3c(=O)c(C(=O)O)cn1c23 (stereo not given) | 15 µM (active) | – |
| COc1ccc2c(c1)c(CC(=O)O)c(C)n2C(=O)c1ccc(Cl)cc1 | – | 3.09 |
| CCC1(C)CC(=O)NC1=O (stereo not given) | – | 1.84 |
| COc1ccc(C2CNC(=O)C2)cc1OC1CCCC1 (stereo not given) | – | 5.46 |
| CCOC(=O)c1ncn2c1CN(C)C(=O)c1cc(F)ccc1-2 | – | 5.21 |
| CC(C)NCC(O)COc1ccc(CCOCC2CC2)cc1 (stereo not given) | – | 3.79 |
| OCCN1CCN(CCCN2c3ccccc3Sc3ccc(C(F)(F)F)cc32)CC1 | – | -4.13 |
| CCCNCC(O)COc1ccccc1C(=O)CCc1ccccc1 (stereo not given) | – | 12.2 |
| CC(C(=O)O)c1cccc(C(=O)c2ccccc2)c1 (stereo not given) | – | -2.64 |
| Nc1nnc(-c2cccc(Cl)c2Cl)c(N)n1 | – | -1.3 |
| CN(Cc1cnc2nc(N)nc(N)c2n1)c1ccc(C(=O)N[C@@H](CCC(=O)O)C(=O)O)cc1 | 21.2 µM (active) | – |
| CC(=O)OCC(CCn1cnc2cnc(N)nc21)COC(C)=O | 26.7 µM (active) | – |
| CN1CCC(=C2c3ccccc3CC(=O)c3sccc32)CC1 | – | 2.3 |
| COc1ccccc1OCCNCC(O)COc1cccc2[nH]c3ccccc3c12 (stereo not given) | – | -8.68 |
| NC(=O)OCC(COC(N)=O)c1ccccc1 | – | -0.892 |
| Nc1ccn([C@H]2CC[C@@H](CO)O2)c(=O)n1 | – | 6.47 |
| O=c1[nH]cc(F)c(=O)[nH]1 | – | 6.73 |
| CN1C(C(=O)Nc2ccccn2)=C(O)c2ccccc2S1(=O)=O | – | -5.3 |
| COc1nc(C)nc(Cl)c1NC1=NCCN1 | – | -1.92 |
| CCOC(=O)Nc1ccc(NCc2ccc(F)cc2)nc1N | 23.8 µM (active) | – |

| SMILES | Potency | activity change, negative = inhibition [%] |
| --- | --- | --- |
| O=C1N(c2ccccc2)c2ccccc2C1(Cc1ccncc1)Cc1ccncc1 | – | 3.89 |
| CC#C[C@]1(O)CC[C@H]2[C@@H]3CCC4=CC(=O)CCC4=C3[C@@H](c3ccc(N(C)C)cc3)C[C@@]21C | – | -10.4 |
| Clc1ccc2nsnc2c1NC1=NCCN1 | – | -7.15 |
| O=C(c1ccc(OCCN2CCCCC2)cc1)c1c(-c2ccc(O)cc2)sc2cc(O)ccc12 | – | 4.12 |
| CN1C2CCC1CC(OC(=O)C(CO)c1ccccc1)C2 (stereo not given) | inactive | – |
| NCCS(=O)(=O)O | – | 6.35 |
| O=C1Cc2cc(CCN3CCN(c4nsc5ccccc45)CC3)c(Cl)cc2N1 | 26.7 µM (active) | – |
| NCCCCCC(=O)O | – | 5.59 |
| C[C@H]1c2cccc(O)c2C(O)=C2C(=O)[C@]3(O)C(O)=C(C(N)=O)C(=O)[C@@H](N(C)C)[C@@H]3[C@@H](O)[C@@H]21 | – | -9.95 |
| O=C(CCCN1CCC(O)(c2ccc(Cl)cc2)CC1)c1ccc(F)cc1 | – | 6.99 |
| COc1cc2nc(N3CCN(C(=O)c4ccco4)CC3)nc(N)c2cc1OC | 26.7 µM (active) | – |
| NC(CO)C(=O)NNCc1ccc(O)c(O)c1O (stereo not given) | – | 1.23 |
| Cc1ccc(-c2cc(C(F)(F)F)nn2-c2ccc(S(N)(=O)=O)cc2)cc1 | – | -1.72 |
| Cn1c(=O)c2c(ncn2C)n(C)c1=O | – | 1.48 |
| O=c1c(-c2ccc(O)cc2)coc2cc(O)cc(O)c12 | – | -9.26 |
| CN1CCN(CCCN2c3ccccc3Sc3ccc(Cl)cc32)CC1 | – | -7.09 |
| NS(=O)(=O)c1cc2c(cc1Cl)NCNS2(=O)=O | – | 0.181 |
| NC12CC3CC(CC(C3)C1)C2 | – | 3.79 |
| CN(C)C(=O)C(CCN1CCC(O)(c2ccc(Cl)cc2)CC1)(c1ccccc1)c1ccccc1 | – | 15.1 |
| NC(=O)NO | – | 1.29 |
